Most compounds without a hit are left out; they make up all but 12% or so of the library.
PI5P4Ka inh: blocks human PI5P4K alpha kinase activity | P48426 | PI5P4Kalpha enzyme, ADP-Glo luminescence, 60 min; active compounds read low | max response, % | 330,000 tested, 1.2% active; active means max response of -50% or lower; inconclusive means between -30% and -50%; inactive means -30% or higher; further: value at the top dose of about 77 µM; on the % scale 0 is the no-effect control and ±100 the full control effect
Target sequence (P48426 whole entry, looked up): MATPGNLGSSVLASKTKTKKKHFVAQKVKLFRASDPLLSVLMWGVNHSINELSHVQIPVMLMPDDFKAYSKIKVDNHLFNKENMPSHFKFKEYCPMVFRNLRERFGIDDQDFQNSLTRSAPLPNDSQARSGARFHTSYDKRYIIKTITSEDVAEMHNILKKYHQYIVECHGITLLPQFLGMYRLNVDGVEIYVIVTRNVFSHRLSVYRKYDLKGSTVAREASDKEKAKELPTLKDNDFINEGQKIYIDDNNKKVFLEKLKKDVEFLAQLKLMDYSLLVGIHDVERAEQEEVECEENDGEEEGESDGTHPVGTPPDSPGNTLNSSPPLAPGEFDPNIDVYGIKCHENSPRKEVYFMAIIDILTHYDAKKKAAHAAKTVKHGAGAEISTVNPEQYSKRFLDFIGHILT
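ADP-Glo luminescence end-point after a 60 min room-temperature kinase reaction. PI5P4Kalpha and substrate in HEPES pH 7.4 buffer with EGTA, 0.1% CHAPS and 5% DMSO; ATP at 5 microM final.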
G9a inh: blocks human histone lysine methyltransferase G9a | G9a H3K9 monomethylation, AlphaScreen, 2 h | 350,000 tested, 8.8% active | Potency, µM (series often up to 102 µM), for the others: at the highest dose activity, negative = inhibition, hits mostly inhibitors | Q96KQ7; further: potency means the concentration at half of the fitted maximal effect; on the % scale 0 is the no-effect control and ±100 the full control effect; nearly all actives have a fitted effect of over 75% in size
Target sequence (Q96KQ7 913-1193 limits assumed): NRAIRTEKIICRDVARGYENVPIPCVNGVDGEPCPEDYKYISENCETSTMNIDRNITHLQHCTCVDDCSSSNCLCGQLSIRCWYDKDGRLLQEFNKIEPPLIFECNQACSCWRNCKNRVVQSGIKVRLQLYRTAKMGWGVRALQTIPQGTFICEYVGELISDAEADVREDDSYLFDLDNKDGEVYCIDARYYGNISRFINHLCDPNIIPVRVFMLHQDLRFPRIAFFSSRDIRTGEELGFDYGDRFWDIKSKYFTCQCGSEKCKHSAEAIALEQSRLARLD
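Methyltransferase reactions run at room temperature for 2 h (20 nM enzyme, 500 nM biotin-H3K9 peptide, 20 uM SAM) after a 15 min compound preincubation; product detected by AlphaScreen beads and anti-H3K9me1 antibody.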
JMJD2A Tudor inh: JMJD2A Tudor domain (human) inhibition | AlphaScreen JMJD2A-Tudor / H3K4me3 peptide binding | O75164 | Potency, µM (highest dose often 114 µM), for inactives: at the top dose activity change, negative = inhibition, actives largely listed as inhibitors | AID 504339 | 390,000 tested, 4.4% active; further: potency means the concentration at half of the fitted maximal effect; on the % scale 0 is the no-effect control and ±100 the full control effect; nearly all actives have a fitted effect of over 50% in size
BAZ2B inh: blocks human BAZ2B; Potency, µM (doses to about 114 µM), for inactives: top-dose activity change, negative = inhibition, usual class: inhibitors; AlphaScreen BAZ2B-H3K14Ac peptide displacement; 360,000 tested, 4.4% active; Q9UIF8; further: potency means the concentration at half of the fitted maximal effect; on the % scale 0 is the no-effect control and ±100 the full control effect; nearly all actives have a fitted effect of over 60% in size
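AlphaScreen displacement: compounds (up to 110uM) incubated 30 min at room temperature with a preformed 50 nM BAZ2B/50 nM biotinylated H3K14Ac peptide complex in PBS pH 7.4 with Tween-20. Donor and acceptor beads at 10 ug/mL final added, 20 min light-protected before reading.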
HP1b binding inh: inhibitors of HP1-beta chromodomain binding to methylated histone tails; Potency, µM (top dose mostly 114 µM), without a hit: at the top dose activity change, negative = inhibition, usual class: inhibitors; 390,000 tested, 0.56% active; AlphaScreen HP1-beta / biotin-H3K9me3 peptide binding; P83916; AID 540317; further: potency means the concentration at half of the fitted maximal effect; nearly all actives have a fitted effect of over 70% in size
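HP1-beta protein (50 nM final) preincubated 30 min at room temperature with biotinylated H3(1-18)K9me3 peptide (50 nM) in PBS pH 7.4, 0.01% Tween-20, then compound added for 30 min. AlphaScreen streptavidin donor/nickel chelate acceptor beads (10 ug/mL final), 30 min dark, luminescence read.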
PLK1 PBD inh: PLK1 (human) polo-box domain binding inhibition; P53350; Plk1 PBD binding of FITC phosphopeptide, fluorescence polarization; Potency, µM, inactives show max response, negative = inhibition, hits mostly inhibitors; 360,000 tested, 2.8% active; further: potency means the concentration at half of the fitted maximal effect; series mostly up to about 57 µM; on the % scale 0 is the no-effect control and ±100 the full control effect; nearly all actives have a fitted effect of over 65% in size
* hit, by the source's call; ? = inconclusive; nt = not tested or not shown; ! = repeats disagree; [ ] = dose if it differs, or a comment. Unless noted, the call rests on the fitted dose curve; in most records, active means well fitted curve in the direction sought with a large enough effect; inconclusive means small, poorly fitted or top-dose-only effect, or another doubt; inactive means no such curve, though single readings can be large; an effect the other way counts as inactive or inconclusive.

SMILES	PI5P4Ka inh	G9a inh	JMJD2A Tudor inh	BAZ2B inh	HP1b binding inh	PLK1 PBD inh
CCN(CC)c1ccc(CNc2nc3ccccc3n2C)cc1	12	nt	?	45µM*	24%	-1%
CCOC(=O)c1ccc(N2C(=O)c3n[nH]c(-c4cccs4)c3C2c2ccc(OC)cc2OC)cc1 (stereo unspecified)	nt	-2%[59 µM]	?	nt	2%	nt
O=c1[nH]c(=S)[nH]c(O)c1N=Nc1ccc(-c2ccccc2)cc1[N+](=O)[O-]	nt	11µM*	nt	7.9µM*	nt	nt
O=C1NC(=O)N(CC2CCCO2)C(=O)/C1=C/c1cccs1 (stereo unspecified)	?	8%[12.7 µM]	-26%	-4%	28%	?
CCOc1ccc2nc(N(CCN(CC)CC)C(=O)c3ccc([N+](=O)[O-])cc3)sc2c1	0	14%	-19%	nt	0%	-8%
CC(=O)Nc1nnc(SCC(=O)NCCOc2ccccc2)s1	-7	?	-18%	?	-5%	-2%
Cc1cc2c(cc1C)-n1c(-c3ccccc3)c3c(=O)n(C)c(=O)n(C)c3c1C(c1ccco1)N2 (stereo unspecified)	nt	-34%[59 µM]	-29%	?	12%	nt
CCOC(=O)[C@]12Cc3cc(Cl)ccc3[C@H]1N(C(C)C)C(=O)c1ccccc12	-2	nt	nt	nt	nt	9.5µM*
Cc1ccc(C[N+](C)(C)C)o1	nt	2%[59 µM]	nt	nt	nt	nt
CC(C)C[C@H](NC(=O)[C@H](Cc1ccccc1)NC(=O)CNC(=O)[C@@H](NC(=O)[C@@H](N)Cc1ccc(O)cc1)[C@H](C)O)C(=O)N[C@H](C(=O)O)[C@H](C)O	nt	33%[59 µM]	nt	nt	nt	nt
Cc1ccc(N)c(C)c1	3	-5%[0.501 µM]	-12%	6%	41%	1%
O=P1(c2ccccc2)CC=CC1	6	nt	nt	nt	nt	1%
Fc1cccc(-c2ccc3c(c2)CN(C(=S)NCCc2ccccc2)Cc2cnnn2-3)c1	22	nt	nt	nt	nt	-12%
CCCCCNc1c(C(=O)OCC)c(=O)[nH]c2ccccc12	-1	2%[59 µM]	56µM*	9%	-14%	27µM*
NC(Cn1ccc(=O)[nH]c1=O)C(=O)O (stereo unspecified)	nt	11%[12.7 µM]	nt	nt	nt	nt
O=C(Oc1ccccc1)N1CCC2(CC1)CN(C(c1ccccc1)c1ccccc1)C2	nt	0%[12.7 µM]	nt	nt	nt	nt
CCOC(=O)[C@]12Cc3c(cc(OC)c(OC)c3OC)[C@H]1N(CCC(=O)OC)C(=O)c1ccccc12	1	nt	nt	nt	nt	?
O=[N+]([O-])NC1=NCCN1Cc1ccc(Cl)nc1	-18	nt	?	19%	28%	27µM*
CC[C@@H]1CN2CCc3cc(OC)c(OC)cc3[C@H]2C[C@@H]1C[C@@H]1NCCc2cc(O)c(OC)cc21	nt	-1%[21.5 µM]	nt	nt	nt	nt
CC1=NN(c2ccccc2)C(=O)C1/C=C1\C(=O)NC(=O)N(c2cc(C)cc(C)c2)C1=O (stereo unspecified)	-10	?	-30%	?	-21%	-9%
CCCCCCCCCCCC[N+](C)(C)CCOc1ccccc1	nt	2%[59 µM]	nt	nt	nt	nt
O=c1[nH]c(=S)n(Cc2ccc(F)cc2)c(O)c1C=NCCCn1ccnc1	2	-29%	-21%	-26%	14%	-10%
Cc1cccc(CN2CCN(Cc3ccc(Cl)cc3)CC2)c1	1	7.1µM*	1.1µM*	32µM*	?	3%
COC(=O)c1ccc(CN2CCN(Cc3ccccc3)CC2)cc1	nt	-6%[59 µM]	79µM*	-10%	4%	-4%
COc1c(/C=C2/C(=O)NC(=O)N(C)C2=O)c(CCN(C)C(=O)c2ccccc2)cc2c1OCO2	-19	7%	-2%	-26%	40%	27µM*
SMILES	PI5P4Ka inh	G9a inh	JMJD2A Tudor inh	BAZ2B inh	HP1b binding inh	PLK1 PBD inh
O=C(COc1ccccc1Cl)N1CCN(CCc2ccccn2)CC1	nt	12%[59 µM]	3%	-31%	61%	nt
CCCC[C@@H](C)[C@@H](OC(=O)C[C@@H](CC(=O)O)C(=O)O)[C@H](C[C@@H](C)C[C@H](O)CCCC[C@@H](O)C[C@H](O)[C@H](C)N)OC(=O)C[C@H](CC(=O)O)C(=O)O	nt	18%[59 µM]	nt	nt	nt	nt
CCN1C(=O)C(=Cc2cc(C)n(C3CC3)c2C)C(=O)N(CC)C1=S	-7	50µM*	-22%	-1%	27%	10%
CS(=O)(=O)NNP(=O)(NNS(C)(=O)=O)NC(=O)c1ccccc1	-3	56µM*	6%	-10%	31%	4%
Cc1cc(C)cc(-n2c(/C=C/c3cccc(F)c3)nc3ccccc3c2=O)c1	nt	4%[59 µM]	-14%	5%	4%	nt
CC(=O)OCC1=C(C(=O)O)N2C(=O)[C@@H](N)[C@@H]2SC1	nt	0%[5.15 µM]	nt	nt	nt	nt
C=CCN1C(=O)NC(=O)/C(=C/c2ccc(N(C)C)c(Br)c2)C1=O	-59*	16µM*	-12%	-33%	33%	6.7µM*
Clc1ccccc1Cl	nt	21%[59 µM]	nt	nt	nt	nt
O=c1c2ccccc2nc(/C=C/c2cccnc2)n1Cc1ccccc1	2	nt	22µM*	10µM*	?	-11%
Cc1cccc(-n2c(O)c(/C=C/C=Nc3ccccc3)c(=O)[nH]c2=O)c1	-17	?	-22%	-1%	9%	51%
O=C1NC(=O)N(CCC2=CCCCC2)C(=O)/C1=C/c1cccs1	-63*	14µM*	?	?	6%	0.75µM*
COc1cccc(OCCNC(=O)c2cc([N+](=O)[O-])cc([N+](=O)[O-])c2)c1	14	?	-3%	-32%	-7%	4%
CNC(=O)Oc1ccccc1C(=O)Nc1ccccc1	nt	8%[12.7 µM]	nt	nt	nt	nt
COCCNC(=O)Cn1cc(C=C2C(=O)NC(=O)NC2=O)c2ccccc21	5	6%	-6%	-3%	38%	6.7µM*
COC(=O)CCCCC1SCC(NC(=O)c2ccccc2)C1Cl (stereo unspecified)	2	-41%	-12%	79µM*	36%	-6%
CCCN1CCC[C@@H]2Cc3[nH]ncc3C[C@H]21	-1	25µM*!	-23%	nt	8%	-12%
C[C@H](CCC(=O)O)C[C@H](C)C[C@H](C)C(=O)/C=C(\O)[C@H](C)C[C@H](C)C/C=C/[C@@H](C)[C@@H](O)[C@@H](C)[C@@H](O)C[C@@H]1CC[C@@](C)([C@H]2CC[C@@](C)([C@@H](C)O)O2)O1	nt	27%[59 µM]	nt	nt	nt	nt
CC1Cc2ccccc2N1Cc1cccc(S(=O)(=O)N(C)C)c1 (stereo unspecified)	-1	-8%[2.33 µM]	?	?	?	?
CCNC(=O)O/N=C(\C)c1sc(-c2ccccc2)nc1C	-2	12%	-6%[11.4 µM]	-4%	-4%	24µM*
Nc1ccc2ccc3cccc[n+]3c2c1	-20	35µM*	-34%	-7%	4%	0.67µM*
Cc1c2ccncc2c(C)c2c1[nH]c1ccccc12	-6	21µM*!	-9%	56µM*	43%	-7%

High-throughput results from PubChem.
